Screens from PubChem.
A selection: hits, their analogues and other compounds. The true share with any hit is near 4.2%.
esBAF inh – blocks esBAF chromatin remodeling in mouse ES cells | reporter increase, % at 12.5 µM | 350,000 tested, 2% active | AID 602393 | Bmi1-luciferase knock-in reporter, 24 h; 100% = twice the neutral-well signal; in the data active = activation above about 40%;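 note: 0% = median of the plate's neutral control wells and 100% = double that signal; a rise in the Bmi1 reporter signal indicates esBAF inhibition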
Wnt act – activates Wnt/beta-catenin signaling in a reporter cell assay. activator, plate reader. activation, % at 9.35 µM. 300,000 tested, 1.2% active. AID 743398; in the data active = activation above about 30%, passing the limit was not always enough;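 note: 0% = neutral control wells and 100% = positive control wells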
hgDAF-12 ag – hgDAF-12 agonism, primary luciferase screen. HEK293 GAL4-hgDAF12 UAS-luciferase reporter, agonist luminescence; normalized to butyrate control. activation, % at 6.8 µM. 370,000 tested, 1.8% active. AID 687014;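 active = activation above a cutoff set at the mean of all screened compounds plus 3 SD, cut at about 10% in these data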;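 note: 0% = DMSO wells and 100% = sodium butyrate wells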
ssDAF-12 act – S. stercoralis DAF-12 activation, primary screen | activation, % at 6.8 µM | HEK293 ssDAF-12/GRIP1 lit1-tk-luc reporter, luminescence; % of 3 µM dafachronic acid response | AID 652126 | 370,000 tested, 1% active;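 active = activation above the mean over all tested compounds plus 3 SD, cut at about 0.9% in these data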;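 note: 0% = DMSO-only wells and 100% = 3 µM delta7-dafachronic acid wells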
hcDAF-12 act – activators of H. contortus DAF-12 nuclear receptor. HEK293 hcDAF-12 lit1-tk-luc reporter, luminescence; 0% DMSO, 100% Δ7-dafachronic acid. activation, % at 6.8 µM. 370,000 tested, 1.4% active. AID 652067;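 active = activation above the mean of all tested compounds plus 3 SD, cut at about 5.5% in these data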;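 note: 100% = response to 3 µM Δ7-dafachronic acid high control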
DAX1 StAR inh – blocks DAX1 repression of SF-1 activated StAR promoter; HEK293T StAR-luciferase reporter, SF-1/DAX-1 repression relief; inhibition, % at 6.8 µM; 370,000 tested, 1.1% active; AID 652010;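 active = inhibition above the mean over all tested compounds plus 3 SD, cut at about 3.6% in these data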;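 note: 0% = DAX-1 cells with DMSO and 100% = cells lacking DAX-1 with DMSO; higher inhibition means more luminescence from relief of DAX-1 repression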
* hit, by the source's call; ? = inconclusive; . = not tested or not shown.

SMILES	esBAF inh	Wnt act	hgDAF-12 ag	ssDAF-12 act	hcDAF-12 act	DAX1 StAR inh
Fc1ccc(N/N=C/c2ccncc2)c(F)c1	.	18	4	-1	-1	2
Cc1ccc(NC(=O)Nc2ccc3c(c2)OCO3)c(Br)c1	?	6	2	-1	0	2
COc1cc(Cl)c(C)cc1NC(=O)COc1ccc(C)nc1[N+](=O)[O-]	81*	18	0	-1	0	1
Brc1ccc(-c2csc(/N=C/N3CCCC3)n2)cc1	34	27	5	-1	0	0
O=C(Nc1ccc2c(c1)CCC2)C1COc2ccccc2O1 (configuration not stated)	28	1	12*	0	4	3
COc1ccc(CN(C)C[C@@H]2OCCCC[C@@H](C)Oc3ccc(NC(=O)c4ccccc4)cc3C(=O)N([C@@H](C)CO)C[C@H]2C)cc1	1	.	.	.	.	.
Cc1ccc(N2C(=O)[C@@H]3Cc4ccccc4CN3C2=O)cc1	55*	14	2	0	5	0
Cc1cccc(C(=O)Oc2ccc(/C=N/O)cc2)c1	76*	11	6	-1	3	0
COc1cccc(NC(=O)c2cccc(C)c2[N+](=O)[O-])c1	.	33*	7	0	2	1
Cc1ccc(CNC(=O)NCc2ccccc2)cc1	.	7	1	-1	0	0
NS(=O)(=O)c1ccc(CNC(=O)Cc2ccccc2[N+](=O)[O-])cc1	-7	0	4	0	5.6*	0
C[C@H](CO)N1C[C@H](C)[C@H](CN(C)C(=O)NC2CCCCC2)OCCCC[C@H](C)Oc2ccc(NC(=O)C3CCCCC3)cc2C1=O	8	.	.	.	.	.
CCC(=O)Nc1ccc2c(c1)C(=O)N(C)[C@H]1CC[C@H](CC(=O)Nc3cccc(OC)c3)O[C@@H]1CO2	-3	.	.	.	.	.
CC(=O)Nc1ccc(NC(=O)CSc2cn(CC(=O)N3CCOCC3)c3ccccc23)cc1	-3	0	2	-1	-2	1
COc1cccc(C(=O)C[n+]2ccccc2/C=N/O)c1	.	10	3	1.2*	1	0
C[C@H]1CN([C@@H](C)CO)C(=O)c2cc(NC(=O)Cc3ccccc3)ccc2O[C@H]1CN(C)Cc1ccc(C(=O)O)cc1	1	.	.	.	.	.
O=C(Nc1sc2c(c1C(=O)O)CCC2)c1ccccc1	53*	?	-6	-1	0	0
CCC(=O)Nc1ccc2c(c1)OC[C@H](C)N(C(=O)COC)C[C@H](C)[C@H](OC)CN(C)C2=O	-6	.	.	.	.	.
COc1ccc2c(c1OC)C(=O)OC2Nc1nc(-c2cc3cc([N+](=O)[O-])ccc3oc2=O)cs1 (configuration not stated)	?	-2	0	-1	-2	0
COc1ccc(-c2coc3cc(OC4OC(CO)C(O)C(O)C4O)ccc3c2=O)cc1 (configuration not stated)	26	41*	9	0	2	3
CC(=O)Nc1ccc2c(c1)C(=O)N(C)[C@H]1CC[C@@H](CC(=O)NCc3ccccc3Cl)O[C@H]1CO2	7	.	.	.	.	.
CS(=O)(=O)Oc1ccc(/C=C2\C(=N)N3N=C(CC(=O)N4CCOCC4)SC3=NC2=O)cc1Cl	2	-2	1	-1	-1	1
Cc1nc(N)sc1C(=O)N/N=C/c1c[nH]c2ccccc12	0	-1	11*	-1	5	0
Cc1ccc(S(=O)(=O)Nc2cccc3c2O[C@H](CN(C)C(=O)Nc2ccc4c(c2)OCO4)[C@@H](C)CN([C@H](C)CO)C3=O)cc1	49*	.	.	.	.	.
Cc1ccc(SCC(=O)Nc2ccc(-c3nc4ccccc4[nH]3)cc2)cc1	61*	-2	2	-1	-3	0
SMILES	esBAF inh	Wnt act	hgDAF-12 ag	ssDAF-12 act	hcDAF-12 act	DAX1 StAR inh
C[C@@H]1CN([C@H](C)CO)C(=O)c2cc(NS(=O)(=O)c3ccc(Cl)cc3)ccc2O[C@@H](C)CCCCO[C@@H]1CN(C)CC1CCCCC1	-2	.	.	.	.	.
O=C(Nc1nc(-c2nc3ccccc3s2)cs1)C1COc2ccccc2O1 (configuration not stated)	23	2	3	-1	4	1
C[C@H]1CN([C@@H](C)CO)C(=O)Cc2cc(NS(C)(=O)=O)ccc2O[C@H]1CN(C)S(=O)(=O)c1ccc(F)cc1	-1	.	.	.	.	.
c1ccc2c(c1)Cn1nc(Cc3nc4c(s3)CCCC4)nc1-2	35	.	6	-1	5.7*	0
CC1(CC(=O)Nc2ccccc2)NC(=S)N(c2ccccc2)N1 (configuration not stated)	29*	3	3	0	1	2
COC(=O)c1c(-c2ccc(S(C)(=O)=O)cc2)sc2ccc(OC)cc12	59*	47*	9	-1	0	1
